Results from PubChem BioAssay.
Several values for one entry are separate records, joined by “and”; a condition that tells them apart may be missing. Identical values can stand only once. Activity calls are given as the source filed them.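 How the source made its calls, unless noted: active means thallium flux through the channel raised or lowered by more than 3 SD from vehicle-only wells, actives on both sides; inactive means the rest.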

Assays:
[1] = modulation of C. elegans fzo-1 (AID 1259413; call rule not given here;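 further: fzo-1 mutant C. elegans worms in liquid wells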); details: C. elegans fzo-1 modulator screen, mean read-out; stronger effect = higher value
[2] = liver-stage malaria parasite growth inhibition, primary screen, cell-based, HepG2, luciferase luminescence, HepG2 viability (AID 624349; in the data active means parasite load remaining mostly below about 12%, no sharp cut-off; inactive means mostly above about 10%;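 further: 100% = mean of DMSO negative control wells on the same plate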); details: P. berghei liver stage in HepG2, luciferase luminescence, concentration not given here; parasite load remaining: stronger effect = lower value; viability: measured here: HepG2 viability without parasites
[3] = Cy5 fluorescence interference with SSB-bound oligo, artefact control for HCV NS3 helicase inhibitor project, biochemical, NIH Clinical Collection, E. coli SSB (AID 743268; call rule not given here)
[4] = tested on: Hepatitis C virus NS3 helicase; experiment: HCV NS3 helicase inhibitors, primary screen, biochemical, fluorescence polarization, NIH Clinical Collection (AID 743270; call rule not given here); details: NS3 helicase binding to Cy5-dT15 DNA, stronger effect = higher value, concentration not given here
[5] = target: Single-stranded DNA-binding protein (Escherichia coli (strain K12)) (UniProt P0AGE0); experiment: E. coli SSB displacement from DNA, counter-screen for HCV NS3 helicase inhibitor project, biochemical, fluorescence polarization, NIH Clinical Collection (AID 743271; in the data active means inhibition above about 28%); details: stronger effect = higher value, concentration not given here
[6] = fluorescence interference in NS3h assay format, artefact control for HCV NS3 helicase inhibitor project, biochemical, NIH Clinical Collection (AID 743272; call rule not given here;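 further: HCV NS3 helicase with a Cy5 labelled single stranded DNA probe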); details: fluorescence interference counterscreen, stronger effect = lower value
F380Y = experiment: modulators of BK channel variants, profiling panel, selectivity assay, cell-based, U2OS BacMam, thallium flux, beta subunits (AID 1259406); details: at 30 µM;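 further: initial slope of Thallos dye fluorescence rise after thallium is added; log ratio against the mean of 0.3% DMSO vehicle wells on the same plate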
F380Y/beta1 = experiment: as above; details: at 30 µM
F380Y/beta2Delta = experiment: as above; details: at 30 µM
F380Y/beta4 = experiment: as above; details: at 30 µM
[7] = target: Calcium-activated potassium channel subunit alpha-1 (Homo sapiens) + Leucine-rich repeat-containing protein 26 (Homo sapiens) (UniProt Q12791+Q2I0M4); experiment: as above; details: F380Y/Slo1WT/gamma1, at 30 µM
Sequence of Calcium-activated potassium channel subunit alpha-1 (Homo sapiens) + Leucine-rich repeat-containing protein 26 (Homo sapiens) (Q2I0M4 whole entry, looked up, one chain of several): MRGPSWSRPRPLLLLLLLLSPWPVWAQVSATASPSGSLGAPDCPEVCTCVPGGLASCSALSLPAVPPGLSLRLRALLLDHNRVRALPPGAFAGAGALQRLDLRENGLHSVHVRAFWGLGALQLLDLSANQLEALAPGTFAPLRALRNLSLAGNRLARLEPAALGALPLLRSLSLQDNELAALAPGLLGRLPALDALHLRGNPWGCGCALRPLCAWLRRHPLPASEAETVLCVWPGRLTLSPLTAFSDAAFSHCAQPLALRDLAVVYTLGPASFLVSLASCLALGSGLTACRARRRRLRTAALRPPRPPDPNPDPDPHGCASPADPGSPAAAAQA

R275C = experiment: as above; details: at 30 µM
R275C/beta1 = experiment: as above; details: at 30 µM
R275C/beta2Delta = experiment: as above; details: at 30 µM
R275C/beta4 = experiment: as above; details: at 30 µM
R275C/Slo1WT/beta2 = experiment: as above; details: at 30 µM
[8] = sensitizers of A549 cells to miR-34 induction, primary screen, imaging, A549 dox-inducible miR-34, nuclei and caspase counts (AID 1347080;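 active means compounds whose cell count with miR-34 switched on is under 0.7 times the count with it off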); details: A549 miR-34 inducible, Hoechst nuclei count, 48 h
[9] = viability rescue of complex I mutant cybrids, primary screen, cell-based, galactose medium, ATP luminescence (AID 1645843;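 active means z-score of at least 1.8 in each of two replicates, scored against plate mean and spread of sample wells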;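 further: positive z means more ATP and so rescue of galactose-driven cybrid death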); details: complex I mutant cybrid cells, 72 h, stronger effect = higher value
[10] = tested on: Neuropilin-2 / VEGF-C interaction (human); experiment: inhibitors of NRP2–VEGF-C binding, biochemical, microplate binding format, z-score (AID 743281; call rule not given here); details: microplate NRP2/VEGF-C binding assay; stronger effect = lower value
[11] = stronger effect = lower value, cell number ratio, induced over uninduced
[12] = measured here: relative caspase fold change +Dox/-Dox
[13] = measured here: total cells with miR-34 induction, stronger effect = lower value
[14] = measured here: total cells without miR-34 induction

CC(=O)S[C@@H]1CC2=CC(=O)CCC2(C)[C@H]2CCC3(C)[C@@H](CC[C@@]34CCC(=O)O4)[C@H]12 (stereo partly drawn)
mean signal [1]: 260 (inactive)

C=CC1=C(C(=O)O)N2C(=O)[C@@H](NC(=O)C(=NO)c3csc(N)n3)[C@H]2SC1
parasite load remaining [2]: 50% (inactive)
viability [2]: 69.3%
fluorescence ratio [3]: 1 (inactive)
inhibition [4]: 11.1% (inactive)
inhibition [5]: 96.5% (active)
fluorescence ratio [6]: 0.91 (inactive)
log fold change Tl+ flux (F380Y): 0.0518 (inactive)
log fold change Tl+ flux (F380Y/beta1): 0.00826 (inactive)
log fold change Tl+ flux (F380Y/beta2Delta): 0.0258 (inactive)
log fold change Tl+ flux (F380Y/beta4): 0.0162 (inactive)
log fold change Tl+ flux [7]: -0.00804 (inactive)
log fold change Tl+ flux (R275C): -0.0491 (inactive)
log fold change Tl+ flux (R275C/beta1): 0.0161 (inactive)
log fold change Tl+ flux (R275C/beta2Delta): 0.037 (inactive)
log fold change Tl+ flux (R275C/beta4): 0.0002 (inactive)
log fold change Tl+ flux (R275C/Slo1WT/beta2): 0.0335 (inactive)

CO[C@H]1/C=C/O[C@@]2(C)Oc3c(C)c(O)c4c(O)c(c(C=NN5CCN(C6CCCC6)CC5)c(O)c4c3C2=O)NC(=O)/C(C)=C\C=C\[C@H](C)[C@H](O)[C@@H](C)[C@@H](O)[C@@H](C)[C@H](OC(C)=O)[C@@H]1C
parasite load remaining [2]: 21% (inactive)
viability [2]: 92%
fluorescence ratio [3]: 1.06 (inactive)
inhibition [4]: -0.45% (inactive)
inhibition [5]: -0.48% (inactive)
fluorescence ratio [6]: 0.94 (inactive)
fold change [8, 11]: 0.995 (inactive)
fold change [8, 12]: 1.52
cell count [8, 13]: 8010
cell count [8, 14]: 8050
z-score [9]: -1.41 (inactive)
log fold change Tl+ flux (F380Y): 0.0494 (inactive)
log fold change Tl+ flux (F380Y/beta1): 0.0885 (inactive)
log fold change Tl+ flux (F380Y/beta2Delta): 0.179 (active)
log fold change Tl+ flux (F380Y/beta4): 0.152 (active)
log fold change Tl+ flux [7]: 0.0279 (inactive)
log fold change Tl+ flux (R275C): 0.0114 (inactive)
log fold change Tl+ flux (R275C/beta1): 0.161 (active)
log fold change Tl+ flux (R275C/beta2Delta): 0.0213 (inactive)
log fold change Tl+ flux (R275C/beta4): 0.283 (active)
log fold change Tl+ flux (R275C/Slo1WT/beta2): 0.0216 (inactive)

C=CC[C@@H]1C=C(C)C[C@H](C)C[C@H](OC)[C@H]2O[C@@](O)(C(=O)C(=O)N3CCCC[C@H]3C(=O)O[C@H](/C(C)=C/[C@@H]3CC[C@@H](O)[C@H](OC)C3)[C@H](C)[C@@H](O)CC1=O)[C@H](C)C[C@@H]2OC
parasite load remaining [2]: 77.5% (inactive)
viability [2]: 72.5%
fluorescence ratio [3]: 0.94 (inactive)
inhibition [4]: -1.19% (inactive)
inhibition [5]: 2.21% (inactive)
fluorescence ratio [6]: 0.92 (inactive)
log fold change Tl+ flux (F380Y): -0.344 (active)
log fold change Tl+ flux (F380Y/beta1): -0.0137 (inactive)
log fold change Tl+ flux (F380Y/beta2Delta): -0.629 (active)
log fold change Tl+ flux (F380Y/beta4): 0.109 (active)
log fold change Tl+ flux [7]: 0.0458 (inactive)
log fold change Tl+ flux (R275C): -0.067 (inactive)
log fold change Tl+ flux (R275C/beta1): 0.274 (active)
log fold change Tl+ flux (R275C/beta2Delta): 0.123 (active)
log fold change Tl+ flux (R275C/beta4): 0.467 (active)
log fold change Tl+ flux (R275C/Slo1WT/beta2): 0.00553 (inactive)

COc1cc(N)c(Cl)cc1C(=O)N[C@@H]1CCN(CCCOc2ccc(F)cc2)C[C@@H]1OC
parasite load remaining [2]: 13.5% (inactive)
viability [2]: 57.3%
fluorescence ratio [3]: 1 (inactive)
inhibition [4]: -2.77% (inactive)
inhibition [5]: -0.1% (inactive)
fluorescence ratio [6]: 0.96 (inactive)
z-score [10]: -0.527 (inactive)
mean signal [1]: 277 (inactive)
fold change [8, 11]: 0.991 (inactive)
fold change [8, 12]: 0.684
cell count [8, 13]: 6800
cell count [8, 14]: 6860
z-score [9]: -0.47 (inactive)
log fold change Tl+ flux (F380Y): 0.00662 (inactive)
log fold change Tl+ flux (F380Y/beta2Delta): 0.0148 (inactive)
log fold change Tl+ flux [7]: -0.0526 (inactive)
log fold change Tl+ flux (R275C): 0.0357 (inactive)
log fold change Tl+ flux (R275C/beta1): -0.0487 (inactive)
log fold change Tl+ flux (R275C/beta2Delta): 0.039 (inactive)

CN(C)CC/C=C1/c2ccccc2COc2ccccc21
parasite load remaining [2]: 72.1% (inactive) and 22.2% (inactive) and 49.1% (inactive)
viability [2]: 73% and 104% and 60.2%
fluorescence ratio [3]: 0.97 (inactive)
inhibition [4]: -1.98% (inactive)
inhibition [5]: -0.1% (inactive)
fluorescence ratio [6]: 0.93 (inactive)
z-score [10]: -0.308 (inactive)
fold change [8, 11]: 0.906 (inactive) and 0.927 (inactive)
fold change [8, 12]: 1.31 and 1.98
cell count [8, 13]: 8570 and 9810
cell count [8, 14]: 9460 and 10600
z-score [9]: -0.705 (inactive)
log fold change Tl+ flux (F380Y): 0.124 (active)
log fold change Tl+ flux (F380Y/beta2Delta): 0.0845 (active)
log fold change Tl+ flux [7]: 0.0355 (inactive)
log fold change Tl+ flux (R275C): 0.0343 (inactive)
log fold change Tl+ flux (R275C/beta1): 0.0624 (inactive)
log fold change Tl+ flux (R275C/beta2Delta): 0.0478 (inactive)

CC(C)CC(NC(=O)C(COC(C)(C)C)NC(=O)C(Cc1ccc(O)cc1)NC(=O)C(CO)NC(=O)C(Cc1c[nH]c2ccccc12)NC(=O)C(Cc1cnc[nH]1)NC(=O)C1CCC(=O)N1)C(=O)N[C@@H](CCCN=C(N)N)C(=O)N1CCCC1C(=O)NNC(N)=O (stereo partly drawn)
parasite load remaining [2]: 82.9% (inactive)
viability [2]: 90.6%
fluorescence ratio [3]: 0.89 (inactive)
inhibition [4]: -0.22% (inactive)
inhibition [5]: 7.48% (inactive)
fluorescence ratio [6]: 0.87 (inactive)
z-score [10]: -0.441 (inactive)
log fold change Tl+ flux (F380Y): -0.0277 (inactive)
log fold change Tl+ flux (F380Y/beta1): 0.02 (inactive)
log fold change Tl+ flux (F380Y/beta2Delta): -0.0184 (inactive)
log fold change Tl+ flux (F380Y/beta4): 0.00509 (inactive)
log fold change Tl+ flux [7]: -0.0112 (inactive)
log fold change Tl+ flux (R275C): -0.0448 (inactive)
log fold change Tl+ flux (R275C/beta1): 0.00576 (inactive)
log fold change Tl+ flux (R275C/beta2Delta): -0.00625 (inactive)
log fold change Tl+ flux (R275C/beta4): -0.0787 (inactive)
log fold change Tl+ flux (R275C/Slo1WT/beta2): 0.0919 (active)
